Source: PubChem BioAssay (several laboratories)
ALR H2O2 inh: inhibitors of human sulfhydryl oxidase ALR; P55789; purified ALR, DTT oxidation, H2O2 HRP-luminol luminescence; inhibition, % (no concentration beside the values); 290,000 compounds, 3.8% hits; AID 485317;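 active means mean replicate inhibition above about 79%, with every replicate also reaching it, limit read from the data; inconclusive means only one of the two criteria met; inactive means mean below limit and not every replicate reaching it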
Target sequence (P55789 whole entry, looked up): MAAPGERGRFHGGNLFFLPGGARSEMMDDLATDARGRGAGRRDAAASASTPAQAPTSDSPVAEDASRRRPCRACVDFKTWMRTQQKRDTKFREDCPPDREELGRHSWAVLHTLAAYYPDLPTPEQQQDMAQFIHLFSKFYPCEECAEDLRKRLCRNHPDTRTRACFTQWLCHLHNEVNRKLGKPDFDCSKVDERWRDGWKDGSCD
HDAC3 inh: inhibitors of human histone deacetylase 3; inhibition, % at 8.3 µM; recombinant HDAC3, fluorogenic peptide/trypsin coupled, fluorescence; 320,000 compounds, 0.15% hits; in the data active means inhibition above about 26%, passing the limit was not always enough; inconclusive means no clear call, values can overlap the other calls
GC-A act: GC-A (human) enzyme activation. HEK293 GC-A cells, cGMP TR-FRET, EC30 ANP; 0% at EC30 ANP, 100% saturating ANP. 370,000 compounds, 0.14% hits. P16066. activation, % at 10 µM. AID 1671463; in the data active means activation above about 40%
NPR2 activator: GC-B (human) receptor activation | P20594 | activation, % at 10 µM | 370,000 compounds, 0.11% hits | HEK293-GC-B cells, CNP EC30, cGMP TR-FRET; 0% at EC30 CNP, 100% saturating CNP;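 active means activation at 10 µM reaching about 35% in either raw or pattern-adjusted values, limit read from the data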
Numbers stand for hits; . = inactive; ? = inconclusive; / = not tested or not shown. Shown is part of a subset that was picked to be rich in hits.

SMILES | ALR H2O2 inh | HDAC3 inh | GC-A act | NPR2 activator
O=C(NCc1ccco1)c1ccc(Oc2ccccc2)cc1 | 90 | . | . | .
Nc1ccc(S(=O)(=O)NNC(=O)C(=O)NNc2ccccn2)cc1 | 99 | . | . | .
O=C(CSC1=NS(=O)(=O)c2ccccc2N1)Nc1ccc(F)cc1 | 97 | . | . | .
COc1cc(/C=N\NC(=O)CC(=O)NCCc2ccccc2)ccc1O | 99 | . | . | .
CCN(C(=O)CN1CCN(c2cccc(Cl)c2)CC1)c1c(N)n(Cc2ccccc2)c(=O)[nH]c1=O | 92 | . | . | .
O=C(Cc1ccc(Cl)cc1)N1CCN(c2ccccc2)CC1 | 87.8 | / | . | .
COC(=O)CN1C(=O)C(O)(CC(=O)c2ccc(Br)cc2)c2ccccc21 (centres undefined) | 96 | . | . | .
O=C(NCc1ccco1)c1ccc(COc2cccc3ccccc23)cc1 | / | / | . | .
CCc1nnc2c(NCCc3ccccc3)nc3ccccc3n12 | . | . | . | .
COc1ccc(-c2cnc(C(O)c3ccc(CN4CCCCC4)cc3)[nH]2)cc1 (centres undefined) | / | / | . | .
COc1ccc(Nc2c3ccccc3nc3ccccc23)cc1 | 100 | . | . | .
CCCCCCOc1ccc(C(=O)O)cc1 | . | . | . | .
CCOC(=O)C1=C[C@@H](C(C)(C)C)N(S(=O)(=O)c2ccccc2C)[C@H]1c1ccc(Cl)cc1 | / | / | . | .
CC(NC(=O)COc1ccccc1)C(c1ccccc1)N1CCN(C)CC1 (centres undefined) | 98 | . | . | .
Cc1cc(C)c(NC(=O)CSc2nc(=O)n(CCN3CCOCC3)c3c2CCCC3)c(C)c1 | . | . | . | .
CC(=O)N1CCN(c2ccc(NCc3ccc4c(c3)OCO4)cc2)CC1 | / | . | . | .
CCOC(=O)N1CCN(C(=O)CSCc2ccccc2C)CC1 | . | . | . | .
COc1cc(/C(C)=N/N2CCN(c3ccccc3OC)CC2)ccc1O | 98.9 | . | . | .
CCOC(=O)N1CCN(C(=O)CSCC(=O)Nc2nc(-c3ccc(OC)cc3)cs2)CC1 | 99 | . | . | .
Cc1cccc(Nc2nc3c(S(=O)(=O)c4ccccc4)nnn3c3ccccc23)c1 | . | . | . | 41.8
CC(C)n1c(-c2ccc(N(C)C)cc2)nc2ccccc21 | ? | . | . | .
Cc1nc(SCC(=O)Nc2nccs2)c(C#N)c(C)c1C | . | . | . | .
CC(=O)Nc1cccc(N2CCCC2=O)c1 | 99.5 | . | . | .
CCN(CC)c1ccc(NC(=O)CN2CCN(c3ccc(F)cc3)CC2)cc1 | 78.9 | . | . | .
CC(=O)Nc1ccc(S(=O)(=O)NNC(=O)C(=O)NNc2ccccn2)cc1 | / | . | . | .
SMILES | ALR H2O2 inh | HDAC3 inh | GC-A act | NPR2 activator
COc1ccc(C(=O)n2nc(-c3ccco3)nc2N)cc1OC | / | / | . | .
NC(=O)c1ccc(-c2ccc(Br)cc2)o1 | 98 | . | . | .
Cc1cc(C)cc(Nc2nc3c(S(=O)(=O)c4ccccc4)nnn3c3ccccc23)c1 | / | . | . | .
CC(C)c1ccc(NC2CCCN(C(=O)CCN3CCCCC3=O)C2)cc1 (centres undefined) | 97.5 | . | . | .
CC(C)c1ccc(NC2CCCN(C(=O)CSc3nncn3C)C2)cc1 (centres undefined) | 90.8 | . | . | .
COc1ccc(-c2cc(=O)oc3c(O)c(O)ccc23)cc1 | 99 | . | . | .
COc1cc(/C=N/Nc2ccc(Cl)c(C(=O)O)c2)ccc1OCC(=O)N1C(C)CCCC1C (centres undefined) | . | . | / | /
Cc1ccc(-c2nc(CSc3nc4ccccc4c(=O)n3CCO)cs2)cc1 | 98 | . | . | .
O=C(CSc1ccccc1)NC1=NCCS1 | . | . | . | .
O=C(NC1CC1)c1ccc(CSCc2cccc(F)c2)o1 | 99 | . | . | .
CC(C)Nc1nc(Cl)nc(N(C#N)CN2C(=O)c3ccccc3C2=O)n1 | . | . | 48 | 48
O=C(NNc1cccc(Cl)c1)c1cccnc1Cl | 98 | . | . | .
Cc1cccc(NC(=O)CSCC(=O)N2CCCc3ccccc32)c1 | / | . | . | .
Cc1ccc(C)c(Cn2c(CN(C)Cc3ccccc3)nc3c2c(=O)n(C)c(=O)n3C)c1 | / | . | . | .
Cc1ccc2nc3c(c(Nc4ccccc4)c2c1)CCC3 | 97 | . | . | .
O=C(c1cc(O)c(O)c([N+](=O)[O-])c1)c1ccccc1F | 98 | . | . | .
Cc1ccc(NC(=O)/C(=C\c2cccs2)NC(=O)c2ccccc2)cc1 | . | . | . | .
N#CC1(NC(=O)CSc2nc3ccc([N+](=O)[O-])cc3s2)CCCCC1 | . | . | . | .
O=C(OCc1ccccc1)c1ccc(NCc2cc(O)ccc2O)cc1 | / | / | . | .
O=C(CSC1=Nc2ccccc2C2CC=NN12)Nc1ccc(F)c(F)c1F (centres undefined) | . | . | . | .
COc1ccc(C(=O)n2nc(-c3ccccc3)nc2N)cc1OC | . | 62 | . | .
CCOc1cc(/C=C2\SC(=S)N(C(C(=O)O)c3ccccc3)C2=O)ccc1O (centres undefined) | 100 | . | . | .
Cc1ccc(Nc2nc(C(=O)NCc3ccco3)cs2)cc1 | . | . | . | .
Cc1ccc(CSCc2ccc(C(=O)NC3CC3)o2)cc1 | . | . | . | .
Cc1ccc(-n2c([C@@H]3C[C@H]3c3ccccc3)n[nH]c2=S)cc1 | 85 | . | . | .
SMILES | ALR H2O2 inh | HDAC3 inh | GC-A act | NPR2 activator
COc1cc(C(=O)NCC(=O)NNC(=O)CN(C)S(=O)(=O)c2ccc(Cl)cc2)cc(OC)c1OC | . | . | . | .
Cc1nc2c(C(=O)NCCc3ccccc3)c[nH]n2c(=O)c1Cl | . | . | . | .
CCCCOC(=O)c1ccc(NC(=O)CSC2=Nc3ccccc3C3CC=NN23)cc1 (centres undefined) | 99.8 | . | . | .
CCOC(=O)CSc1nc2ccc(NC(C)=O)cc2s1 | . | . | . | .
NC(=S)NNC(=O)COc1ccccc1O | 89 | . | . | .
O=C(NCC(=O)N1CCN(c2ccccc2O)CC1)c1ccco1 | 90 | . | . | .
COC(=O)C1=CN(c2cccc(OCc3ccccc3)c2)C(N)=C(C#N)C1c1cccc(F)c1 (centres undefined) | / | / | . | .
COC(=O)C1N[C@@H]([C@@H](NC(=O)COc2ccccc2)C(=O)NC2CC2)SC1(C)C (some centres undefined) | . | . | . | .
O=C(/C=C/C(=O)N1CCc2ccccc2C1)N1CCc2ccccc2C1 | 85.4 | . | . | .
O=[N+]([O-])c1cc(Cc2ccccc2)cc(C=Nc2ccc(N3CCOCC3)cc2)c1O | 97.4 | . | / | /
CC1(C)CC(=O)C(C(C2=C(O)CC(C)(C)CC2=O)c2ccc(Br)s2)C(=O)C1 (centres undefined) | 98.0 | . | . | .
COc1cc(OC)cc(C(=O)N[C@H](C(=O)OCC(=O)N2CCN(S(=O)(=O)c3ccc(C)cc3)CC2)C(C)C)c1 | / | / | . | .
O=C(CSc1nnc(-c2ccccn2)n1-c1ccc(Cl)cc1)Nc1ccc(S(=O)(=O)Nc2nccs2)cc1 | / | / | . | .
COc1ccc(-c2nc(CSCC(=O)NCCCN3CCCC3=O)c(C)o2)cc1 | 96 | . | . | .
